Source: the supplement of paper PMC13380429

Tested on: Vero E6 infected with SARS-CoV-2
Assay: inhibition of SARS-CoV-2 cytopathic effect; higher = more antiviral protection, active = above 15
Settings: 48 h

Measured: inhibition of SARS-CoV-2 cytopathic effect

O=S(=O)(c1ccccc1)N(CC(F)(F)F)c1ccc(C(O)(C(F)(F)F)C(F)(F)F)cc1
inactive: 1 nM 1.99% | 8.33 nM 0.95% | 100 nM -0.31% | 833.33 nM 2.71% | 10000 nM -0.14%

OCCOc1ccc(/C(=C(/CCCl)c2ccccc2)c2ccccc2)cc1 [ospemifene]
inactive: 1 nM -2.23% | 8.33 nM 1.01% | 100 nM 3.19% | 833.33 nM 3.68% | 10000 nM 8.11%

CCCCCCCCOc1ccccc1C(=O)Nc1ccc(C(=O)OCC[N+](C)(CC)CC)cc1 [otilonium]
inactive: 1 nM 2.76% | 8.33 nM -0.22% | 100 nM 1.35% | 833.33 nM 1.63% | 10000 nM 0.68%

CCCCCCNC(=O)n1cc(F)c(=O)[nH]c1=O [Carmofur]
inactive: 1 nM -1.95% | 8.33 nM 0.48% | 100 nM 2.25% | 833.33 nM 1.65% | 10000 nM -0.73%

O=C1COc2nccc(-c3ccccc3F)c2CN1Cc1cc(C(F)(F)F)cc(C(F)(F)F)c1
inactive: 1 nM -0.76% | 8.33 nM -1.69% | 100 nM -0.49% | 833.33 nM -2.79% | 10000 nM -1.55%

COc1ccc(N(C(=O)Oc2c(C)cccc2C)c2ccnc(Nc3ccc(N4CCN(C)CC4)cc3)n2)c(OC)c1
inactive: 1 nM 0.25% | 8.33 nM 1.54% | 100 nM 0.43% | 833.33 nM 0.02% | 10000 nM -1.27%

Cc1ccc([N+](=O)[O-])cc1S(=O)(=O)N(C)/N=C/c1cnc2ccc(Br)cn12
inactive: 1 nM 0.29% | 8.33 nM -0.13% | 100 nM -5.92% | 833.33 nM -16.5% | 10000 nM -5.86%
